Experimental data reported in PubChem BioAssay AID1159580 (chemical genetic matrix, 2015).
Out of some 5,500 compounds screened, about 2,000 (36%) were called active. Inconclusive results (about 18%) are left out. Rule as the data show it: active = normalized growth mostly below about 0.91 (no sharp cut-off); inconclusive = no clear call, values can overlap the other calls; inactive = mostly above about 0.92. Some of the results follow.

Experiment: chemical genetic growth profiling, strain panel (AID 1159580);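 also: tested at 20 µM; growth read once vehicle control cultures reached saturation at 30 °C; 1 = growth at the plate median or of vehicle wells; lower values mean less growth of the strain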
Settings: growth OD
[1] = S. cerevisiae deletion strains, locus YAL013W, strain DEP1, stronger effect = lower value
[2] = S. cerevisiae deletion strains, locus YBR229C, strain ROT2, stronger effect = lower value
[3] = S. cerevisiae deletion strains, locus YDL101C, strain DUN1, stronger effect = lower value
[4] = S. cerevisiae deletion strains, locus YDR150W, strain NUM1, stronger effect = lower value
[5] = S. cerevisiae deletion strains, locus YEL061C, strain CIN8, stronger effect = lower value
[6] = S. cerevisiae deletion strains, locus YGR078C, strain PAC10, stronger effect = lower value
[7] = S. cerevisiae deletion strains, locus YGR229C, strain SMI1, stronger effect = lower value
[8] = S. cerevisiae deletion strains, locus YHR030C, strain SLT2, stronger effect = lower value
[9] = S. cerevisiae deletion strains, locus YHR087W, strain rtc3, stronger effect = lower value
[10] = S. cerevisiae deletion strains, locus YJL187C, strain SWE1, stronger effect = lower value
[11] = S. cerevisiae deletion strains, locus YJR043C, strain POL32, stronger effect = lower value
[12] = S. cerevisiae deletion strains, locus YJR075W, strain HOC1, stronger effect = lower value
[13] = S. cerevisiae deletion strains, locus YLR039C, strain RIC1, stronger effect = lower value
[14] = S. cerevisiae deletion strains, locus YLR058C, strain SHM2 (second series), stronger effect = lower value
[15] = S. cerevisiae deletion strains, locus YLR085C, strain ARP6, stronger effect = lower value
[16] = S. cerevisiae deletion strains, locus YLR262C, strain YPT6, stronger effect = lower value
[17] = S. cerevisiae deletion strains, locus YML094W, strain GIM5, stronger effect = lower value
[18] = S. cerevisiae deletion strains, locus YMR219W, strain ESC1, stronger effect = lower value
[19] = S. cerevisiae deletion strains, locus YMR263W, strain SAP30, stronger effect = lower value
[20] = S. cerevisiae deletion strains, locus YNL128W, strain TEP1, stronger effect = lower value
[21] = S. cerevisiae deletion strains, locus YNL153C, strain GIM3, stronger effect = lower value
[22] = S. cerevisiae deletion strains, locus YNL298W, strain CLA4 (second series), stronger effect = lower value
[23] = S. cerevisiae deletion strains, locus YNL322C, strain KRE1, stronger effect = lower value
[24] = S. cerevisiae deletion strains, locus YNR030W, strain Alg12, stronger effect = lower value
[25] = S. cerevisiae deletion strains, locus YOL006C, strain TOP1, stronger effect = lower value
[26] = S. cerevisiae deletion strains, locus YPL055C, strain LGE1, stronger effect = lower value
[27] = S. cerevisiae deletion strains, locus YPL241C, strain CIN2, stronger effect = lower value
[28] = S. cerevisiae deletion strains, locus YPR135W, strain CTF4, stronger effect = lower value
[29] = S. cerevisiae strains, strain wild type, stronger effect = lower value
[30] = S. cerevisiae deletion strains, locus YBL105C, strain PKC1, stronger effect = lower value
[31] = S. cerevisiae deletion strains, locus YBR135W, strain CKS1, stronger effect = lower value
[32] = S. cerevisiae deletion strains, locus YBR136W, strain MEC1, stronger effect = lower value
[33] = S. cerevisiae deletion strains, locus YBR160W, strain CDC28, stronger effect = lower value
[34] = S. cerevisiae deletion strains, locus YDL017W, strain CDC7, stronger effect = lower value
[35] = S. cerevisiae deletion strains, locus YDL028C, strain MPS1, stronger effect = lower value
[36] = S. cerevisiae deletion strains, locus YDL108W, strain KIN28, stronger effect = lower value
[37] = S. cerevisiae deletion strains, locus YDL214C, strain PRR2, stronger effect = lower value
[38] = S. cerevisiae deletion strains, locus YDR052C, strain DBF4, stronger effect = lower value
[39] = S. cerevisiae deletion strains, locus YDR226W, strain ADK1, stronger effect = lower value
[40] = S. cerevisiae deletion strains, locus YDR477W, strain SNF1, stronger effect = lower value
[41] = S. cerevisiae deletion strains, locus YER123W, strain YCK3, stronger effect = lower value
[42] = S. cerevisiae deletion strains, locus YER133W, strain GLC7, stronger effect = lower value
[43] = S. cerevisiae deletion strains, locus YFR003C, strain YPI1, stronger effect = lower value
[44] = S. cerevisiae deletion strains, locus YFR019W, strain FAB1, stronger effect = lower value
[45] = S. cerevisiae deletion strains, locus YFR028C, strain CDC14, stronger effect = lower value
[46] = S. cerevisiae deletion strains, locus YGR040W, strain KSS1, stronger effect = lower value
[47] = S. cerevisiae deletion strains, locus YGR052W, strain FMP48, stronger effect = lower value
[48] = S. cerevisiae deletion strains, locus YGR092W, strain DBF2, stronger effect = lower value
[49] = S. cerevisiae deletion strains, locus YHR079C, strain IRE1, stronger effect = lower value
[50] = S. cerevisiae deletion strains, locus YHR082C, strain KSP1, stronger effect = lower value
[51] = S. cerevisiae deletion strains, locus YHR205W, strain SCH9, stronger effect = lower value
[52] = S. cerevisiae deletion strains, locus YIL147C, strain SLN1, stronger effect = lower value
[53] = S. cerevisiae deletion strains, locus YJL095W, strain BCK1, stronger effect = lower value
[54] = S. cerevisiae deletion strains, locus YJL128C, strain PBS2, stronger effect = lower value
[55] = S. cerevisiae deletion strains, locus YJL157C, strain FAR1, stronger effect = lower value
[56] = S. cerevisiae deletion strains, locus YJR016C, strain ILV3, stronger effect = lower value
[57] = S. cerevisiae deletion strains, locus YJR066W, strain TOR1 (second series), stronger effect = lower value
[58] = S. cerevisiae deletion strains, locus YJR066W, strain TOR1, stronger effect = lower value
[59] = S. cerevisiae deletion strains, locus YKL048C, strain ELM1, stronger effect = lower value
[60] = S. cerevisiae deletion strains, locus YKL067W, strain YNK1, stronger effect = lower value
[61] = S. cerevisiae deletion strains, locus YKL101W, strain HSL1, stronger effect = lower value
[62] = S. cerevisiae deletion strains, locus YKL203C, strain TOR2, stronger effect = lower value
[63] = S. cerevisiae deletion strains, locus YLR113W, strain HOG1, stronger effect = lower value
[64] = S. cerevisiae deletion strains, locus YLR133W, strain CKI1, stronger effect = lower value
[65] = S. cerevisiae deletion strains, locus YLR403W, strain SFP1, stronger effect = lower value
[66] = S. cerevisiae deletion strains, locus YML070W, strain DAK1, stronger effect = lower value
[67] = S. cerevisiae deletion strains, locus YMR205C, strain PFK2 (second series), stronger effect = lower value
[68] = S. cerevisiae deletion strains, locus YNL006W, strain LST8, stronger effect = lower value
[69] = S. cerevisiae deletion strains, locus YNL020C, strain ARK1, stronger effect = lower value
[70] = S. cerevisiae deletion strains, locus YNL183C, strain NPR1, stronger effect = lower value
[71] = S. cerevisiae deletion strains, locus YNL307C, strain MCK1 (second series), stronger effect = lower value
[72] = S. cerevisiae deletion strains, locus YOL136C, strain PFK27, stronger effect = lower value
[73] = S. cerevisiae deletion strains, locus YOR061W, strain CKA2, stronger effect = lower value
[74] = S. cerevisiae deletion strains, locus YOR119C, strain RIO1, stronger effect = lower value
[75] = S. cerevisiae deletion strains, locus YOR231W, strain MKK1, stronger effect = lower value
[76] = S. cerevisiae deletion strains, locus YPL031C, strain PHO85, stronger effect = lower value
[77] = S. cerevisiae deletion strains, locus YPL153C, strain RAD53, stronger effect = lower value
[78] = S. cerevisiae deletion strains, locus YPL209C, strain IPL1, stronger effect = lower value
[79] = S. cerevisiae deletion strains, locus YPL256C, strain CLN2, stronger effect = lower value
[80] = S. cerevisiae deletion strains, locus YPR106W, strain ISR1, stronger effect = lower value
[81] = S. cerevisiae deletion strains, locus YPR111W, strain DBF20, stronger effect = lower value
[82] = S. cerevisiae deletion strains, locus YCL061C, strain MRC1, stronger effect = lower value

Measured: normalized growth

O=C(CSc1ccc(Cl)cc1)Nc1ccc(F)cc1
active: [1] 0.909 | [2] 0.908 | [4] 0.803 | [6] 0.888 | [7] 0.924 | [8] 0.679 | [9] 0.888 | [11] 0.916 | [12] 0.823 | [14] 0.909 | [18] 0.916 | [22] 0.808 | [23] 0.923 | [24] 0.807 | [26] 0.782 | [27] 0.849 | [28] 0.608
inactive: [3] 0.939 | [5] 0.942 | [10] 1 | S. cerevisiae deletion strains, locus YKL190W, strain CNB1, stronger effect = lower value 0.934 | [13] 0.884 | [15] 0.79 | [16] 0.826 | [17] 0.875 | [19] 0.948 | [20] 0.968 | [21] 0.925 | [25] 0.78 | [29] 0.919

N/C(CCSc1ccc(Cl)cc1)=N/OC(=O)Nc1ccc(Cl)cc1
inactive: [30] 0.986 | [31] 0.984 | [32] 0.978 | [33] 0.978 | [34] 0.982 | [35] 0.986 | [36] 0.983 | [38] 0.982 | [39] 0.983 | [43] 0.981 | [45] 0.986 | [52] 0.986 | [54] 0.944 | [56] 0.981 | [78] 0.983 | [80] 0.976 | [81] 0.978
active: [37] 0.336 | [40] 0.273 | [41] 0.0987 | [42] 0.286 | [44] 0.108 | [46] 0.247 | [47] 0.118 | [48] 0.275 | [8] 0.104 | [49] 0.118 | [50] 0.114 | [51] 0.253 | [53] 0.111 | [55] 0.371 | [57] 0.0983 | [58] 0.114 | [59] 0.346 | [60] 0.377 | [61] 0.259 | [62] 0.14 | [63] 0.126 | [64] 0.377 | [65] 0.311 | [66] 0.103 | [67] 0.345 | [68] 0.697 | [69] 0.375 | [70] 0.122 | [71] 0.315 | [72] 0.125 | [73] 0.326 | [74] 0.133 | [75] 0.103 | [76] 0.142 | [77] 0.0978 | S. cerevisiae deletion strains, locus YPL204W, strain HRR25, stronger effect = lower value 0.105 | [79] 0.118

COC(=O)CCCCCCCC(=O)Nc1ccc(Cl)cc1
inactive: [1] 0.999 | [2] 0.997 | [82] 0.998 | [3] 0.984 | [4] 0.896 | [5] 1 | [6] 0.997 | [7] 1.03 | [8] 0.999 | [9] 0.983 | [11] 1.01 | [12] 0.985 | [13] 1.01 | [14] 1.01 | [15] 1.01 | [16] 1.02 | [17] 0.975 | [18] 1.01 | [19] 1.01 | S. cerevisiae deletion strains, locus YMR307W, strain GAS1, stronger effect = lower value 1.06 | [20] 1.02 | [21] 0.997 | [22] 1.01 | [23] 1 | [24] 0.997 | [26] 0.929 | [27] 0.991 | [28] 0.955 | [29] 1.02

CC(C)c1ccc(COC(=O)Nc2ccc(CSc3ccc(Cl)cc3)o2)cc1
inactive: S. cerevisiae deletion strains, locus YAR019C, strain CDC15, stronger effect = lower value 0.99 | [30] 0.992 | [31] 0.983 | [32] 0.983 | [33] 0.989 | [34] 0.982 | [35] 0.985 | [3] 0.992 | [36] 0.985 | S. cerevisiae deletion strains, locus YDL132W, strain cdc53, stronger effect = lower value 0.982 | [37] 0.934 | [38] 0.993 | S. cerevisiae deletion strains, locus YDR054C, strain cdc34, stronger effect = lower value 0.972 | [39] 0.981 | [40] 0.929 | [41] 0.91 | [42] 0.925 | S. cerevisiae deletion strains, locus YFL009W, strain cdc4, stronger effect = lower value 0.979 | S. cerevisiae deletion strains, locus YFL029C, strain CAK1, stronger effect = lower value 0.983 | [43] 0.983 | [44] 0.935 | [45] 0.988 | [46] 0.923 | [47] 0.952 | [48] 0.921 | [8] 0.871 | [49] 0.886 | [50] 0.963 | [51] 0.82 | [52] 0.983 | [53] 0.855 | [54] 0.954 | [55] 0.907 | [56] 0.98 | [57] 0.9 | [58] 1.01 | [59] 0.953 | [60] 0.938 | [61] 0.953 | S. cerevisiae deletion strains, locus YKL193C, strain SDS22, stronger effect = lower value 0.98 | [62] 0.976 | [63] 0.879 | [64] 0.928 | [65] 0.893 | [66] 0.912 | S. cerevisiae deletion strains, locus YMR001C, strain CDC5, stronger effect = lower value 0.983 | [67] 0.928 | S. cerevisiae deletion strains, locus YMR277W, strain FCP1, stronger effect = lower value 0.982 | [68] 0.988 | [69] 0.919 | S. cerevisiae deletion strains, locus YNL161W, strain CBK1, stronger effect = lower value 0.98 | [70] 0.995 | S. cerevisiae deletion strains, locus YNL207W, strain RIO2, stronger effect = lower value 0.982 | S. cerevisiae deletion strains, locus YNL222W, strain SSU72, stronger effect = lower value 0.987 | [71] 0.933 | S. cerevisiae deletion strains, locus YOL078W, strain AVO1, stronger effect = lower value 0.981 | [72] 0.92 | [73] 0.909 | [74] 0.983 | [75] 0.963 | S. cerevisiae deletion strains, locus YOR329C, strain SCD5, stronger effect = lower value 0.986 | [76] 0.902 | [77] 0.912 | [78] 0.988 | [79] 0.923 | S. cerevisiae deletion strains, locus YPR025C, strain CCL1, stronger effect = lower value 0.989 | [80] 0.983 | [81] 0.983 | S. cerevisiae deletion strains, strain NNK1, stronger effect = lower value 0.987 | S. cerevisiae deletion strains, strain TSCII, stronger effect = lower value 0.986

O=C(CC1NCCN(Cc2ccccc2)C1=O)Nc1ccc(Cl)cc1 (stereo not given)
inactive: [1] 0.993 | [2] 0.995 | [82] 0.981 | [3] 0.968 | [4] 0.993 | [5] 1.01 | [6] 0.99 | [8] 0.955 | [9] 0.97 | [10] 1.01 | [11] 0.971 | [12] 1.02 | [13] 0.988 | [14] 0.998 | [15] 1.01 | [16] 0.994 | [17] 1.01 | [18] 1.01 | [20] 1 | [21] 0.981 | [22] 0.975 | [23] 0.996 | [24] 0.984 | [25] 0.993 | [26] 0.909 | [27] 1 | [28] 0.915
